Bioassay records as filed in PubChem BioAssay.
Most compounds without a hit are left out; they make up all but 6.2% or so of the library.
RORgamma inh – ROR gamma (mouse) transcription inhibition; P51450; Drosophila S2 Gal4-RORgamma UAS-luciferase reporter, 20 h; Potency, µM (titrated, usually from 53.6 µM), actives largely listed as inhibitors; 310,000 tested, 5.4% active; further: nearly all actives have a fitted effect of over 60% in size
Target sequence (P51450 whole entry, looked up, the tested form may be a part): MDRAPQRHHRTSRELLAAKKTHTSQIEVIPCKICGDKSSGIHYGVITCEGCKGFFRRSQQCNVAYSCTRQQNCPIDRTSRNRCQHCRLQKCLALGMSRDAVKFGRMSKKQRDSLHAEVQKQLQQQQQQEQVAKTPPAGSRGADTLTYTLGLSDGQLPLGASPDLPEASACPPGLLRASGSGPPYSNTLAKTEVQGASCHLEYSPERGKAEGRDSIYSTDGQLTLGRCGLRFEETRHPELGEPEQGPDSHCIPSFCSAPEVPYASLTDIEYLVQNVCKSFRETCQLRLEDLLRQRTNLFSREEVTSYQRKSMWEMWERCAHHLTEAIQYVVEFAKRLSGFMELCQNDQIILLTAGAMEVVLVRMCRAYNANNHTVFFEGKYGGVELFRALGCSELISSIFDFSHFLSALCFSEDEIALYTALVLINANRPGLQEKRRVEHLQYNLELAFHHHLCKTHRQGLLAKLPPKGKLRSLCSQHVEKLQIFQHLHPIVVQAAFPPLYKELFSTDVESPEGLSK
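Drosophila S2 cells stably expressing Gal4-DBD/mouse RORγ fusion under metallothionein promoter plus UAS-luciferase; compound 1 h, then 700 uM CuSO4 induction for 20 h at ambient temperature; inhibition read as reduced luminescence.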
Gal4-VP16 FLuc – inhibits Gal4-VP16 luciferase reporter, ROR gamma counter-screen; Drosophila S2 Gal4-VP16 UAS-luciferase, luminescence, 20 h; Potency, µM (titrated, usually from 53.6 µM), actives largely listed as inhibitors; 310,000 tested, 3.5% active; AID 2546;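 further: Gal4-VP16 expression switched on by copper sulfate through the metallothionein promoter; nearly all actives have a fitted effect of over 50% in size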
Luc counter – blocks Kinase-Glo luciferase, a counter-screen artifact; Q27757; Kinase-Glo luciferase, ATP luminescence, 8 min; Potency, µM (doses to about 38.3 µM), actives largely listed as inhibitors; 200,000 tested, 0.28% active; AID 1379; further: nearly all actives have a fitted effect of over 60% in size
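Inhibition of Kinase-Glo luciferase light generation was assessed at 10 uM ATP in pH 7.2 imidazole buffer, with luminescence measured after eight minutes at ambient temperature.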
Each line names hits and unclear results; the compound was inactive in the other large screens. The call rests on the fitted dose curve; in most records, active means well fitted curve in the direction sought with a large enough effect; inconclusive means small, poorly fitted or top-dose-only effect, or another doubt; inactive means no such curve, though single readings can be large; an effect the other way counts as inactive or inconclusive.

CCCCC[C@H](O)/C=C/C=C\C/C=C\CCCCC(=O)O	none
Cc1cc(C)c(NC(=O)C(C)c2cccc(C(=O)c3ccccc3)c2)c(C)c1 (stereo unspecified)	RORgamma inh inconclusive, Gal4-VP16 FLuc inconclusive
CCCCC(CC)C(=O)Nc1ncc([N+](=O)[O-])s1 (stereo unspecified)	none
Cc1ccc(/C=N/NC(=S)NCCc2ccccc2)s1	RORgamma inh 0.22µM, Gal4-VP16 FLuc 2.2µM
CCOC(=O)CNC(=O)c1ccc(OCC(F)(F)F)cc1	Luc counter inconclusive
Cc1ccc(NC(=O)c2c(C(F)(F)F)nn(C)c2SCc2cccc(C(F)(F)F)c2)cc1C	Gal4-VP16 FLuc inconclusive
CC1CCc2nc(NC(=O)c3ccc(S(=O)(=O)N4CCCc5ccccc54)cc3)sc2C1 (stereo unspecified)	RORgamma inh 6.3µM (no result: Luc counter)
CCc1ccc(/C=N/NC(=O)c2cc(-c3ccncc3)nc3ccccc23)s1	RORgamma inh 2µM, Gal4-VP16 FLuc 5.6µM
NC(=O)c1ccc(NC(=O)COC(=O)c2ccccc2Nc2ccccc2)cc1	none
O=C(NCc1cc([N+](=O)[O-])ccc1O)c1cc(-c2ccncc2)nc2ccccc12	RORgamma inh 14µM, Gal4-VP16 FLuc 8.9µM (no result: Luc counter)
CCc1nnc(NC(=O)CCC(=O)N2CCN(Cc3ccc(OC)c(F)c3)CC2)s1	none (no result: Luc counter)
CCOC(=O)c1cnc(-n2cc(C)cn2)nc1NCc1ccc2c(c1)OCO2	RORgamma inh 12.6µM, Gal4-VP16 FLuc inconclusive
N#Cc1ccccc1COC(=O)c1ccc(Br)o1	none (no result: Luc counter)
COc1ccc(/C=N/NC(=S)Nc2ccccc2)cc1COc1ccc(Br)cc1	RORgamma inh 0.32µM, Gal4-VP16 FLuc 2.2µM (no result: Luc counter)
COc1cccc(/C=c2\s/c(=C\C(=O)C(C)(C)C)[nH]c2=O)c1	RORgamma inh 10µM, Gal4-VP16 FLuc inconclusive
Cc1nn2c(COc3ccc(NC(=O)c4ccccc4Cl)cc3)nnc2c2ccccc12	none
O=c1c2ccccc2nc(-c2ccc(Cl)cc2Cl)n1O	RORgamma inh 10µM, Gal4-VP16 FLuc inconclusive
O=C(NCC1CCOCC1)c1ccc2nc(Cc3cccc(Cl)c3)oc2c1	none (no result: Luc counter)
O=C(NCCSc1ccc(Cl)cc1)c1ccco1	RORgamma inh inconclusive
CN(C)S(=O)(=O)c1ccc(C(=O)Nc2ccc(S(=O)(=O)NC3=NCCCCC3)cc2)cc1	none
S=C(NCCc1ccccc1)Nc1ccc(Cl)cc1	RORgamma inh 6.3µM, Gal4-VP16 FLuc inconclusive
O=C(Nc1ccc(S(=O)(=O)Nc2cnc3ccccc3n2)cc1)c1ccc([N+](=O)[O-])cc1Cl	none (no result: Luc counter)
COc1ccc(OC)c(NC(=O)NCc2ccc(F)cc2)c1	none
CN1CCN(c2ccc(CNS(=O)(=O)c3ccsc3)cc2)CC1	none (no result: Luc counter)
COC(=O)N/N=C/c1ccc(OS(=O)(=O)c2ccc(C)cc2)c(OC)c1	none
O=C(NC1CCCC1)C(c1cccnc1)N(C(=O)c1csnn1)c1ccccc1Cl (stereo unspecified)	RORgamma inh inconclusive (no result: Luc counter)
O=[N+]([O-])c1cccnc1N1CCC(c2cc(-c3ccc(Cl)cc3Cl)n[nH]2)CC1	Gal4-VP16 FLuc inconclusive
CC(C)(C)OC(=O)NS(=O)(=O)NCc1ccco1	none (no result: Luc counter)
COc1ccc(C(=O)C(CCC(CNC(C)(C)C)C(=O)c2ccc(OC)cc2)CNC(C)(C)C)cc1 (stereo unspecified)	RORgamma inh inconclusive, Gal4-VP16 FLuc 13µM
CCOC(=O)c1c(NC(=O)c2ccc(Cl)s2)sc(C)c1C	none
O=C(NC(NC(=S)Nc1c(Cl)cc(Cl)cc1Cl)C(Cl)(Cl)Cl)OCc1ccccc1 (stereo unspecified)	RORgamma inh 7.08µM, Gal4-VP16 FLuc 5.62µM
CC(=O)NC(=S)Nc1ccc(S(=O)(=O)N(C)Cc2ccccc2)cc1	none
FC(F)(F)c1nnc(-c2ccccc2)nc1Sc1ccc(Cl)cc1	RORgamma inh 6.3µM, Gal4-VP16 FLuc inconclusive
O=C1c2ccccc2-c2onc3ccc(N4CCCC4)c1c23	RORgamma inh inconclusive, Luc counter inconclusive
NNC(=O)CSc1cccc2cccnc12	none
Cc1cc(OCC(=O)N(C(C)C)C(C)C)ccc1Cl	RORgamma inh 1.6µM, Gal4-VP16 FLuc inconclusive
Clc1ccc2nc(-c3ccccn3)c(Nc3ccc4c(c3)OCO4)n2c1	RORgamma inh 7.9µM, Gal4-VP16 FLuc inconclusive
Cc1csc(N2CCN(c3cc4c(cc3Cl)nc(-c3ccncc3)n4CCCN3CCCC3)CC2)n1	none (no result: Luc counter)
CCCCCn1c(=S)[nH]c2cc(C(=O)N3CCCC3)ccc2c1=O	RORgamma inh 3.2µM
CCN(CC)CCN(Cc1cc2ccc(C)c(C)c2[nH]c1=O)C(=S)NCc1ccco1	none
CC(C)CN1C(=O)c2ccc(C(=O)Nc3ccncc3)cc2C1=O	RORgamma inh inconclusive, Gal4-VP16 FLuc 20µM
COc1ccc(Cl)cc1N/C(N)=N/c1nc(CSc2ccc(C)cc2)cc(=O)[nH]1	none
O/N=C/c1cccc[n+]1CCCCCC[n+]1ccccc1/C=N/O	none (no result: Luc counter)
Cc1cc(-c2n[nH]c(=S)n2/N=C/c2cccs2)n[nH]1	Gal4-VP16 FLuc inconclusive
CCn1ccnc1CNC(=O)CC1C(=O)NCCN1Cc1ccc(OC)cc1OC (stereo unspecified)	none (no result: Luc counter)
CCOC(=O)c1csc(NC(=O)CN2CCCCC2)n1	none (no result: Luc counter)
Cc1ccc2nc(-c3ccc(NC(=O)CCS(=O)(=O)c4ccccc4)cc3)sc2c1	RORgamma inh 1.12µM, Gal4-VP16 FLuc 7.94µM
Cc1ccccc1NC(=S)NC1CCCC1	RORgamma inh 7.94µM, Gal4-VP16 FLuc 8.91µM (no result: Luc counter)
Nc1ncc([N+](=O)[O-])cc1Br	none (no result: Luc counter)
CCOC(=O)c1c(-c2ccc(OC)cc2)csc1NC(=O)CCN1C(=O)c2ccccc2C1=O	none
Cc1cccc(C2CC3(CC(C)(C)NC(=S)N3)Oc3cc(O)ccc32)c1 (stereo unspecified)	RORgamma inh 10µM
CCN1C(=O)c2cccc3c(S(=O)(=O)Nc4ccccc4)ccc1c23	Gal4-VP16 FLuc inconclusive
CC(C)CC(=O)N1CCN(Cc2ccccc2[N+](=O)[O-])CC1	none
O=C(CSc1ncnc2scc(-c3ccccc3)c12)N1CCN(Cc2ccc3c(c2)OCO3)CC1	RORgamma inh 22µM, Gal4-VP16 FLuc inconclusive (no result: Luc counter)
Cc1cc(C)nc(SCc2nc(N)nc(-c3ccccc3O)n2)n1	none
CNCC(=O)Nc1ccc(OC(F)(F)F)cc1	none
COc1cc(/C=N/NC(=O)CCN2CCN(C)CC2)cc2c1OCO2	none (no result: Luc counter)
O=C(CSCc1ccccc1Br)N/N=C/c1ccccc1C(=O)O	none
CC(CNC(=S)Nc1cc(F)cc(F)c1)CSc1ccc(Cl)cc1 (stereo unspecified)	RORgamma inh 8.9µM, Gal4-VP16 FLuc inconclusive
COc1cc(/C=N/NC(=O)c2cccc(S(=O)(=O)N3CCOCC3)c2)cc(OC)c1O	none
COc1ccc(-c2nc(CS(=O)CC(=O)NC(C)CCc3ccccc3)c(C)o2)cc1OC (stereo unspecified)	none (no result: Luc counter)
O=C(C1CC1)N1CCC(C(O)(c2ccccc2)c2ccccc2)CC1	none
Cc1ccc(C(=O)Nc2c3c(nn2-c2ccccc2)CS(=O)(=O)C3)cc1C	none (no result: Luc counter)
COCCn1c(SC(C)C(=O)Nc2ncc(Cl)cc2Cl)nc2ccccc21 (stereo unspecified)	none
CC(=O)c1cccc(NC(=S)NC(=O)Cc2ccc(Cl)cc2)c1	RORgamma inh 10µM, Gal4-VP16 FLuc inconclusive (no result: Luc counter)
COc1ccccc1/C=N/NC(=O)c1ccccc1Cl	none
COc1ccc(NC(=O)c2cn(-c3ccccc3)nc2-c2cc3ccccc3o2)cc1	none
O=C(NCCc1ccccn1)C(F)(F)C(F)(F)C(F)(F)C(F)(F)C(F)(F)C(F)(F)C(F)(F)C(F)F	none
Nc1[nH]c(N=NC(=O)c2ccc(F)cc2)c2ccccc12	RORgamma inh 3.5µM, Gal4-VP16 FLuc 14µM, Luc counter inconclusive
COC(=O)c1c(-c2ccccc2)csc1N	none
C/C(=N\NC(=O)Cn1nc(C)c(Br)c1C)c1cccs1	none
